Source: PubChem BioAssay (NCATS)
Where “and” joins values, the source holds several entries; their conditions need not be identical. Identical values can stand only once. Results filed as inconclusive are left out. Where a call stands in place of a potency, no number is given. Calls of active or inactive are those of the source. Unless noted, calls follow the shape of the dose curve; as a rule, active = well fitted curve in the direction sought with a large enough effect; inconclusive = small, poorly fitted or top-dose-only effect, or another doubt; inactive = no such curve, though single readings can be large; an effect the other way counts as inactive or inconclusive.

Assays:
[1] = molecular target: T1, Tyrosine-protein phosphatase non-receptor type substrate 1 (Homo sapiens) + Leukocyte surface antigen CD47 (Homo sapiens) (UniProt P78324+Q08722); experiment: CD47-SIRPalpha protein protein interaction - HTRF assay qHTS validation (AID 1347058; active = well fitted curve in the direction sought with a large enough effect in the signal ratio, not every such curve was filed as active; the % refers to the signal ratio; also: series mostly up to about 38 µM)
Procedure, shortened: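 Soluble extracellular domains (6His-CD47, Avi-tag-biotinylated SIRPalpha) in PBS pH 7.4 with 0.05% IGEPAL CA-630. Compounds were preincubated 30 min at RT with CD47 and anti-His-Eu, then SIRPalpha and SAV-XL665 were added. TR-FRET 665/615 ratio.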

[2] = molecular target: T1, Tyrosine-protein phosphatase non-receptor type substrate 1 (Homo sapiens) + Leukocyte surface antigen CD47 (Homo sapiens); experiment: CD47-SIRPalpha protein protein interaction - Alpha assay qHTS validation (AID 1347059);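 also: bead proximity luminescence from CD47 binding SIRPalpha after compound preincubation with SIRPalpha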
Procedure, shortened: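 SIRPalpha-biotin 25 nM + cpd, 30 min RT, dark; add CD47-His 12.5 nM, 30 min; add Ni-NTA/SAV beads 10 ug/mL, 30 min; AlphaScreen. Buffer PBS pH 7.4 + 0.05% IGEPAL CA-630. Non-biotinylated SIRPalpha as control inhibitor.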

[3] = qHTS of pediatric cancer cell lines to identify multiple opportunities for drug repurposing: Primary screen for DAOY cells (AID 1347090); also: nearly all actives have a fitted effect of over 55% in size; also: potency is read from the fitted curve at half-maximal effect
Procedure, shortened: (§1)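 Viability measured as metabolically active cells via CellTiter-Glo luminescence following 48 hours of compound exposure, 11-point dilutions in confirmatory testing. 500-1,000 cells/well plated 5 hours before dosing; controls were DMSO and 2.3 µM bortezomib.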

[4] = qHTS of pediatric cancer cell lines to identify multiple opportunities for drug repurposing: Primary screen for A673 cells (AID 1347092); also: nearly all actives have a fitted effect of over 45% in size; also: potency is read from the fitted curve at half-maximal effect
Procedure, shortened: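 A673 cells (500-1,000 cells/well) were treated 48 hours at 37 degrees C with compounds at 11-point (0.78 nM to 46 µM) or 8-point (0.59 nM to 46 µM) dilutions. Viability read by CellTiter-Glo luminescence; concentration-response curves fitted.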

[5] = qHTS of pediatric cancer cell lines to identify multiple opportunities for drug repurposing: Primary screen for SK-N-MC cells (AID 1347093); also: potency is read from the fitted curve at half-maximal effect
Procedure, shortened: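 Metabolically active cells were quantified by ATP-dependent luminescence (CellTiter-Glo, 15 min at room temperature) following 48 h treatment. Cells had been plated at 500-1,000 per well and settled for 5 h beforehand.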

[6] = molecular target: Parathyroid hormone/parathyroid hormone-related peptide receptor (Homo sapiens) (UniProt Q03431); experiment: qHTS for PTHR1 Agonists: Optimization Screen against the NCGC LOPAC library (AID 1347079);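 also: GloSensor cAMP luminescence in HEK-293 GP2 cells expressing human PTHR1 with IBMX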
Procedure, shortened: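 Signal increase flags agonism. GP2 cells, derived from HEK-293, express human PTHR1 and a GloSensor cAMP construct.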

[7] = qHTS of pediatric cancer cell lines to identify multiple opportunities for drug repurposing: Primary screen for BT-37 cells (AID 1347094); also: potency is read from the fitted curve at half-maximal effect
Procedure, shortened: (§2)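 Readout: CellTiter-Glo luminescence, 48 h treatment. Controls DMSO (neutral) and bortezomib 2.3 µM final (positive). Potency and efficacy taken from primary-screen concentration-response curves.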

[8] = qHTS of pediatric cancer cell lines to identify multiple opportunities for drug repurposing: Primary screen for NB-EBc1 cells (AID 1347095); also: potency is read from the fitted curve at half-maximal effect
Procedure, shortened: as §2

[9] = qHTS of pediatric cancer cell lines to identify multiple opportunities for drug repurposing: Primary screen for TC32 cells (AID 1347089); also: nearly all actives have a fitted effect of over 60% in size; also: potency is read from the fitted curve at half-maximal effect
Procedure, shortened: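 TC32 cells, 500-1,000/well in growth medium, compound-treated 48 h at 37 °C; viability from CellTiter-Glo luminescence. Primary screen: MIPE 11-point (0.78 nM–46 µM final), NPC 8-point (0.59 nM–46 µM final); confirmatory at 11-point dilutions.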

[10] = qHTS of pediatric cancer cell lines to identify multiple opportunities for drug repurposing: Primary screen for SJ-GBM2 cells (AID 1347091); also: potency is read from the fitted curve at half-maximal effect
Procedure, shortened: as §1

Chain of Parathyroid hormone/parathyroid hormone-related peptide receptor (Homo sapiens) (Q03431 whole entry, looked up): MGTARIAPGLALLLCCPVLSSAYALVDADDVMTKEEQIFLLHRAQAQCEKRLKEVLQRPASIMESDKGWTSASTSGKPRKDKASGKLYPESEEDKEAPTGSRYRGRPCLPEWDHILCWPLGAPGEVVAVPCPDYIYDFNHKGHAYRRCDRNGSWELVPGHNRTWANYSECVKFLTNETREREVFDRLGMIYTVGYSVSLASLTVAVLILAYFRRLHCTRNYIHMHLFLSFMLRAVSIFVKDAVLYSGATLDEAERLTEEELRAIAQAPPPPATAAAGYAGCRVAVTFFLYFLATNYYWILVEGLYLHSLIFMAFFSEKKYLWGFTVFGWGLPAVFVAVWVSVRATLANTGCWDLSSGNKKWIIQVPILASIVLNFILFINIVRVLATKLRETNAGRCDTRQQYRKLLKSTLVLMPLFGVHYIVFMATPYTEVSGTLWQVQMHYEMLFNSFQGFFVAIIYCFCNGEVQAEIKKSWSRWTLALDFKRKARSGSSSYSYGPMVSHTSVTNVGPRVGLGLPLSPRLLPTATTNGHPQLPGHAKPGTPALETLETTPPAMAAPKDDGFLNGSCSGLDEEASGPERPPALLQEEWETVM
T1 sequence (P78324 whole entry, looked up, the tested form may be a part): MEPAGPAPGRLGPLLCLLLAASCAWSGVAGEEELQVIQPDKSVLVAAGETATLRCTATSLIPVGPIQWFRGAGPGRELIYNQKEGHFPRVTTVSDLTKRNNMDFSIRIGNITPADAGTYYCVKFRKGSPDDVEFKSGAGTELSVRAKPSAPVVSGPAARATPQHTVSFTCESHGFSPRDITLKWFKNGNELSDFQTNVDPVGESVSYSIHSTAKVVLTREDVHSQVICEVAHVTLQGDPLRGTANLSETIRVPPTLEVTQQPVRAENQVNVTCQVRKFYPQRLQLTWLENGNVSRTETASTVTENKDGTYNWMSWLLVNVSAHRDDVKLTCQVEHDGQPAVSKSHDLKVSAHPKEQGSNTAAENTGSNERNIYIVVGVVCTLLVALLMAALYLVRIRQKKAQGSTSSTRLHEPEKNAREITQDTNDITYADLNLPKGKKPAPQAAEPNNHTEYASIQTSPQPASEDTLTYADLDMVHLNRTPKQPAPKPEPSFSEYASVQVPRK
T1 sequence (Q08722 whole entry, looked up, the tested form may be a part): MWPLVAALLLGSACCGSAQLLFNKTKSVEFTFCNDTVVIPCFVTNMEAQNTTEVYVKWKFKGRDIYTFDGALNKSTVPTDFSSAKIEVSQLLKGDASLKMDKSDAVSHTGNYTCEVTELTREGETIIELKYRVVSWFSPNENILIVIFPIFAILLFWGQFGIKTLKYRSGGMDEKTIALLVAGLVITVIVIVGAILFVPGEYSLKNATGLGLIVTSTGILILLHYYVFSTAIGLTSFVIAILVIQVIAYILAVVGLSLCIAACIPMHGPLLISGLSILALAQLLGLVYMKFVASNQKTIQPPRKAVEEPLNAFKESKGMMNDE

Compound | outcome [1] | outcome [2] | Potency [3] | Potency [4] | Potency [5] | outcome [6] | Potency [7] | Potency [8] | Potency [9] | Potency [10]
CCc1cncnc1N1CCN(Cc2nc3ccc(C(F)(F)F)cc3[nH]2)CC1 | inactive | inactive | 18.7 µM (active) | 29.6 µM (active) | 23.5 µM (active) |  |  |  |  | 
NCCc1ccc(O)c(O)c1 | inactive | inactive |  | 23.5 µM (active) and 10.6 µM (active) | 18.7 µM (active) and 7.5 µM (active) | inactive | inactive | inactive |  | 
CCN(CC)CCCC(C)Nc1ccnc2cc(Cl)ccc12 (stereo not given) |  |  |  | 2.96 µM (active) | 0.0372 µM (active) | inactive |  | inactive | inactive | 
Oc1cccc(-c2nc(N3CCOCC3)c3oc4ncccc4c3n2)c1 |  |  | 2.15 µM (active) | 2.15 µM (active) | 0.0481 µM (active) |  | 0.444 µM (active) | 0.191 µM (active) | 0.758 µM (active) | 0.0855 µM (active)
CC(C)(C)OC(=O)CN(Cc1ccc(Cl)cc1)Cc1ccc([N+](=O)[O-])s1 |  |  | inactive |  | 20.9 µM (active) |  | inactive |  | inactive | inactive
O=C(C1CC1)N1CC[C@@H](Cn2c(-c3ccc(-c4ccc5occc5c4)cc3)nc3cnccc32)C1 |  |  | inactive | inactive | 18.7 µM (active) |  |  | 13.2 µM (active) | inactive | 8.33 µM (active)
NC[C@H](O)c1ccc(O)c(O)c1 |  | inactive | inactive |  |  | inactive | inactive | inactive | inactive | inactive
Cc1cccc(-c2[nH]c(C(C)(C)C)nc2-c2ccc3nccnc3c2)n1 |  | inactive |  | 14.8 µM (active) | 10.5 µM (active) | inactive | 19.3 µM (active) |  | 13.1 µM (active) | 
OCCn1cc(-c2cnc3nnn(Cc4ccc5ncccc5c4)c3n2)cn1 |  |  | inactive | inactive | inactive |  |  | inactive | inactive | 0.0059 µM (active)
Cc1cc2c(C(C)C)c(O)c(O)c(C=O)c2c(O)c1-c1c(C)cc2c(C(C)C)c(O)c(O)c(C=O)c2c1O | inactive |  | 21.1 µM (active) and 14.8 µM (active) |  | 5.96 µM (active) and 9.35 µM (active) | inactive | 15.5 µM (active) and 24.3 µM (active) | 3.76 µM (active) and 2.96 µM (active) | inactive | 4.22 µM (active) and 3.72 µM (active)
Nc1ncnc2nc(-c3ccc(N4CCOCC4)nc3)cc(-c3cccc(Br)c3)c12 |  |  |  |  |  | inactive |  | inactive | inactive | 
O=C(O)[C@@H](c1ccc(OCc2ccc3ccccc3n2)cc1)C1CCCC1 |  |  | inactive | inactive | inactive |  | inactive |  | inactive | inactive
NC(N)=NC(=O)c1nc(Cl)c(N)nc1N |  | inactive |  |  |  | inactive | inactive | inactive | inactive | 
CCCCNc1cc(C(=O)O)cc(S(N)(=O)=O)c1Oc1ccccc1 |  |  | inactive | inactive | inactive | inactive | inactive | inactive | inactive | inactive
C[C@]12CCC(=O)C=C1CC[C@@H]1[C@@H]2[C@@H](O)C[C@@]2(C)[C@H]1CC[C@]2(O)C(=O)CO |  |  | inactive | inactive | inactive | inactive | inactive | inactive | inactive | 
CC(C)OC(=O)C1=CN(C(=O)c2ccc(F)c(F)c2)CC(C)(C)c2c1[nH]c1ccccc21 |  |  | inactive | inactive | 26.4 µM (active) |  | inactive | inactive | inactive | inactive
COc1ccc(CC2=NN3C([C@@H](CCc4ccccc4)[C@@H](C)O)=NC(C)C3C(=O)N2)cc1OC (stereo not given in full) |  |  | inactive | inactive |  |  | inactive | inactive | inactive | inactive
Cn1cnc2c(F)c(Nc3ccc(Br)cc3Cl)c(C(=O)NOCCO)cc21 |  |  | 14.8 µM (active) | 2.35 µM (active) | 2.64 µM (active) |  |  |  | inactive | inactive
NC(=O)c1ccc(I)c([N+](=O)[O-])c1 |  |  | inactive | 18.7 µM (active) | 3.72 µM (active) |  | inactive | inactive | inactive | inactive
COc1ccc(C2=N[C@H](c3ccc(Cl)cc3)[C@H](c3ccc(Cl)cc3)N2C(=O)N2CCNC(=O)C2)c(OC(C)C)c1 |  |  | 23.5 µM (active) | 14.8 µM (active) | 2.64 µM (active) |  | 7.69 µM (active) | 0.743 µM (active) | inactive | 14.8 µM (active)
CS(=O)(=O)c1cccc(CNc2nc(Nc3ccc4c(c3)CCC(=O)N4)ncc2C(F)(F)F)c1 |  | inactive |  | 14.8 µM (active) | 7.43 µM (active) |  | 27.3 µM (active) | 14.8 µM (active) |  | 10.5 µM (active)
Cc1[nH]c(=O)c(C#N)cc1-c1ccncc1 |  | inactive | inactive | inactive |  | inactive | inactive | inactive |  | inactive

Compound | outcome [1] | outcome [2] | Potency [3] | Potency [4] | Potency [5] | outcome [6] | Potency [7] | Potency [8] | Potency [9] | Potency [10]
NNCCc1ccccc1 |  | inactive | inactive |  |  | inactive | inactive | inactive | inactive | inactive
CCCc1nn(C)c2c(=O)[nH]c(-c3cc(S(=O)(=O)N4CCN(C)CC4)ccc3OCC)nc12 |  | inactive | inactive |  |  |  | inactive | inactive |  | 
COc1ccc(CCN2CCN(CCCc3ccccc3)CC2)cc1OC |  |  | inactive |  | 18.7 µM (active) |  |  |  | inactive | inactive
CN1CCN(CCCN2c3ccccc3Sc3ccc(C(F)(F)F)cc32)CC1 |  |  | inactive | 21.1 µM (active) and 296 nM (active) | 1.05 µM (active) | inactive |  |  | inactive | 18.7 µM (active)
Cc1oncc1C(=O)Nc1ccc(C(F)(F)F)cc1 | inactive | inactive |  |  | 6.68 µM (active) | inactive | inactive |  |  | 
NC(=O)c1ccc(-c2nc(-c3ccc4c(c3)OCO4)c(-c3ccccn3)[nH]2)cc1 |  |  | inactive | inactive | inactive |  |  | inactive | inactive | inactive
Cc1c(C)c2c(c(C)c1O)CCC(C)(COc1ccc(CC3SC(=O)NC3=O)cc1)O2 (stereo not given) |  |  | inactive | inactive |  |  | inactive | inactive | inactive | inactive
O=C(O)CCc1ccc(NCc2cccc(Oc3ccccc3)c2)cc1 | inactive | inactive | inactive |  | inactive |  | inactive | inactive | inactive | inactive
CNCc1ccc(-c2[nH]c3cc(F)cc4c3c2CCNC4=O)cc1 |  |  | inactive | 4.69 µM (active) |  |  |  |  | inactive | inactive
Cc1ccc(N(CC2=NCCN2)c2cccc(O)c2)cc1 |  |  | inactive | 18.7 µM (active) and 16.8 µM (active) |  | inactive | inactive | inactive | inactive | inactive
N=c1nc(N2CCCCC2)cc(N)n1O |  |  | inactive |  |  | inactive | inactive | inactive |  | inactive
O=C(Nc1nc2ccccc2n1CCN1CCOCC1)c1cccc([N+](=O)[O-])c1 |  | inactive | 7.43 µM (active) |  | 3.32 µM (active) | inactive | 7.69 µM (active) | 7.43 µM (active) |  | 
Cn1cnc([N+](=O)[O-])c1Sc1ncnc2nc[nH]c12 |  | inactive | 1.91 µM (active) and 6.68 µM (active) and 5.9 µM (active) | 762 nM (active) and 1.06 µM (active) and 1.18 µM (active) | inactive | inactive | 994 nM (active) and 1.38 µM (active) and 1.53 µM (active) |  | 10.8 µM (active) and 10.5 µM (active) and 16.5 µM (active) | 
CCN(c1ccccc1)c1cc(NC)[n+](C)c(C)n1 |  |  | inactive |  | inactive |  |  |  | inactive | 
CNC(=O)c1ccc(C)c(-n2c(C)cc(OCc3ccc(F)cc3F)c(Br)c2=O)c1 |  |  | inactive |  |  |  | inactive |  | inactive | inactive
CC1(C)CNc2cc(NC(=O)c3cccnc3NCc3ccncc3)ccc21 |  |  | 1.18 µM (active) |  |  |  |  | 9.35 µM (active) | 26.2 µM (active) | 
CCC(C)n1ncn(-c2ccc(N3CCN(c4ccc(OC[C@H]5CO[C@](Cn6cncn6)(c6ccc(Cl)cc6Cl)O5)cc4)CC3)cc2)c1=O (stereo not given in full) |  |  | inactive |  | 1.48 µM (active) |  | inactive | 1.05 µM (active) | inactive | 
Cc1c(CCOc2ccc(C(=O)O)cc2)c2cc(Cl)ccc2n1C(c1ccccc1)c1ccccc1 |  |  |  | 18.7 µM (active) | 14.8 µM (active) |  |  |  | inactive | inactive
CC(C)(N)C(=O)N[C@H](COCc1ccccc1)C(=O)N1CCC2(CC1)CN(S(C)(=O)=O)c1ccccc12 |  |  | inactive |  | 23.5 µM (active) |  |  | inactive | inactive | 
CS(=O)(=O)c1ccc(C(=O)Nc2ccc(Cl)c(-c3ccccn3)c2)c(Cl)c1 |  |  | inactive |  | 2.64 µM (active) |  | inactive | inactive | inactive | inactive
O=C1CCCC2=C1C(c1[nH]ncc1Cl)N=C(Nc1nc3ccccc3o1)N2 (stereo not given) |  |  | inactive | inactive |  |  | inactive | inactive | inactive | 
